Sampled rows, rich in hits. Any-hit rate of the full collection: about 4.6%.
KKLEB cytotox = cytotoxicity in KKLEB CF airway cells, primary screen, cytotoxicity control for CF NF-kB inhibitor project, cell-based, uHTS, fluorescence assay plates; KKLEB CF airway cells viability, ATPlite luminescence, overnight; hits give low values; cells stimulated with P. aeruginosa culture filtrate; activity change (cytotoxicity), % at 5 µM; actives 0.36% (n = 360,000); AID 602141, 2011;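 active = corrected activity change at or below -50% at 5 µM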
Mdm2-MdmX inh = inhibitors of human Mdm2-MdmX association, primary screen, cell-based, luminescence, split luciferase, SaOS-2, uHTS; SaOS-2 split-luciferase Mdm2/MdmX complementation; AID 485346, 2010; inhibition, % at 8 µM; actives 3% (n = 330,000); Protein Mdm4 (Homo sapiens) + E3 ubiquitin-protein ligase Mdm2 (Homo sapiens), …;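 active = inhibition of at least 50% at 8 µM in the primary screen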
ABHD5-PLIN5 inh = ABHD5-PLIN5 interaction inhibitors, primary screen, cell lysate, split luciferase complementation, luminescence. Perilipin-5 (Homo sapiens) + 1-acylglycerol-3-phosphate O-acyltransferase ABHD5 (Homo …. Split G. princeps luciferase complementation, 4 h. inhibition, % at 4 µM. actives 0.78% (n = 360,000);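 active = inhibition above the mean inhibition across every tested compound plus 3 SD, cut at about 22% in these data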;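 note: 0% = DMSO only wells and the 100% control is not disclosed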
Target sequence (Q00G26 whole entry, looked up): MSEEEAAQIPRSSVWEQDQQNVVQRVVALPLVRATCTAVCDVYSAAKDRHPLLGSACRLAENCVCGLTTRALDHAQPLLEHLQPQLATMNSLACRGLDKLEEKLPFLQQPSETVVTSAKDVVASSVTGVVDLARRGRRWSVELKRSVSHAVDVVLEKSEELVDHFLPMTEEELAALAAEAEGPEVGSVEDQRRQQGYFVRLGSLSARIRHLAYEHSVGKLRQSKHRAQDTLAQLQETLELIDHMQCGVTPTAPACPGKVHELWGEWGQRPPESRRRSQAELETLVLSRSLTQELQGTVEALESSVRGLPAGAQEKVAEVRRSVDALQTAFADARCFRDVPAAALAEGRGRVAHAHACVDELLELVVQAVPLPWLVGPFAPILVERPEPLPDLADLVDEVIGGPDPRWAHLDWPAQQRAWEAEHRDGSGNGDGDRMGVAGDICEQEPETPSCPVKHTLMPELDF
Target sequence (Q8WTS1 whole entry, looked up): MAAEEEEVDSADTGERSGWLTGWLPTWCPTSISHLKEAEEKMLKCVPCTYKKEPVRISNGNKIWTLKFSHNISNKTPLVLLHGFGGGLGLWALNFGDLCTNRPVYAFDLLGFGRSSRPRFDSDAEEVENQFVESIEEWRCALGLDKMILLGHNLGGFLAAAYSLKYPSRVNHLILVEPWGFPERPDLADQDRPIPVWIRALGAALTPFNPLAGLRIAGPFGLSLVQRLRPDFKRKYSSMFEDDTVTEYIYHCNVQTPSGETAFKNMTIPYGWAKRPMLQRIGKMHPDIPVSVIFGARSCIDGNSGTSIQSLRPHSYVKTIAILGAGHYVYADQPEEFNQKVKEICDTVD
Peg3 promoter = Peg3 promoter-driven luciferase inhibitors, primary screen, cell-based, HeLa, luciferase luminescence | inhibition, % at 20 µM | AID 588405, 2011 | HeLa PEG-Prom luciferase reporter, overnight | actives 1.7% (n = 360,000);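 active = inhibition of at least 50% at 20 µM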
HIF-2a inh = HIF-2a reporter inhibitors, primary screen, luminescence, 786-0 RCC cells; 786-0 RCC cells HIF-2a reporter, luciferase luminescence, overnight; inhibition, % at 18.8 µM; actives 0.72% (n = 360,000);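 active = inhibition of the luminescence signal of 40% or more relative to plate controls, in a single-dose primary screen at 18.75 µM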
CF NFkB block = inhibitors of PAF-induced NF-kB signaling, primary screen, cell-based, GFP fluorescence, uHTS. KKLEB NF-kB-GFP reporter, GFP fluorescence overnight. actives 0.86% (n = 360,000). inhibition, % at 5 µM;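 active = at least 50% inhibition at 5 µM, scaled per plate between neutral and stimulator controls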;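 note: PAF is a Pseudomonas aeruginosa culture filtrate used as stimulus; plate controls were PAF-stimulated DMSO wells for no effect and unstimulated DMSO wells for full effect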
Mdm2 MdmX conf = Mdm2-MdmX complex disruptors, retested hits, confirmation, luminescence, single concentration | Mdm2-MdmX binding, luminescent assay | shares compounds with Mdm2-MdmX inh | inhibition, % at 8 µM | AID 489028, 2010 | actives 55% (n = 10,000); in the data active = inhibition above about 40%
Full FLuc ctr = full-length luciferase signal inhibition, confirmation, counter-screen for Mdm2/MdmX interaction inhibitor project, cell-based, single concentration, SaOS-2. shares compounds with Mdm2-MdmX inh. inhibition, % at 8 µM. actives 77% (n = 6,200). SaOS-2 full-length luciferase counterscreen, luminescence;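 active = mean inhibition at 8 µM reaching about 37%, which flags the compound as non-specific, limit read from the data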;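 note: p53-null SaOS-2 cells with luciferase driven by a doxycycline-inducible promoter; compound on cells about two nights before reading with doxycycline added after day one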
* hit, by the source's call; x = no result given.

SMILES	KKLEB cytotox	Mdm2-MdmX inh	ABHD5-PLIN5 inh	Peg3 promoter	HIF-2a inh	CF NFkB block	Mdm2 MdmX conf	others
C[C@H]1CN([C@@H](C)CO)C(=O)Cc2cc(NC(=O)CCC(F)(F)F)ccc2O[C@H]1CN(C)S(=O)(=O)c1ccc(Cl)cc1	-23	55*	2	1	15	19	50*	Full FLuc ctr=65*
COc1ccc(-c2cc(C#N)nc(Cl)n2)cc1	-10	68*	20	39	14	1	34	Full FLuc ctr=38*
COc1ccc(CN2CCC(C(=O)Nc3ccc(Oc4cccnc4)cc3)CC2)c(C)c1C	-10	74*	4	6	20	17	34	Full FLuc ctr=53*
C=CCNC(=S)N/N=C/c1ccc(-c2cc(Cl)ccc2Cl)o1	4	68*	0	-4	-53	2	11
COC(=O)c1ccc(COc2ccccc2/C=N/NS(=O)(=O)c2ccccc2)cc1	-2	52*	-10	-85	-39	8	52*	Full FLuc ctr=115*
Oc1[nH]c2ccccc2c1N=Nc1ncnc2c1oc1ccccc12	x	100*	x	x	x	x	2
Brc1ccc(-c2ccc(/C=N/Nc3nc(N4CCOCC4)nc(N4CCOCC4)n3)o2)cc1	2	69*	-4	43	2	14	29
COc1cc(NC(=O)Nc2nc(C(N)C(C)C)cs2)cc(OC)c1OC (configuration not stated)	-6	x	-3	-12	3	-19	x
O=C(COC(=O)C1CCCCC1)Nc1cccc(Br)c1	1	13	-3	9	-5	-8	x
O=C(N/N=C(\Cc1ncc[nH]1)c1ccccc1)c1ccccc1	x	76*	x	x	x	x	53*	Full FLuc ctr=25
COc1ccc(-c2csc3nc(-c4ccc(C)cc4)oc(=O)c23)cc1OC	-42	92*	-4	7	-22	32	21
CC1CN(S(=O)(=O)c2ccc(NC(=O)c3cc(-c4ccccc4O)n[nH]3)cc2)CC(C)O1 (configuration not stated)	5	58*	-4	28	-11	8	32
CN(C=O)c1cc([N+](=O)[O-])ccc1OCc1ccccc1	1	x	-3	-8	-10	-16	x
Cc1cc(N2CCN(C(=O)Nc3ccc(F)cc3F)CC2)c2ccccc2n1	-4	9	-3	9	17	0	x
Cc1nc2ncccn2c1-c1csc(Nc2ccccc2)n1	1	62*	-12	-38	-155	-21	24
CC(=O)NCCOc1cccc2cccnc12	19	22	-1	7	-11	-7	x
COc1ccccc1CNC(=O)CN(C)CC(=O)Nc1ccc(F)c(F)c1F	16	18	4	7	11	-6	x
COc1ccc(OCCn2c(NC(=O)c3ccco3)nc3ccccc32)cc1	-4	57*	2	-28	-9	7	11
CCOCCOC(=O)c1[nH]c2c(c1C)C(=O)CC(c1ccccc1)C2 (configuration not stated)	-15	50*	12	-23	-16	36	56*	Full FLuc ctr=96*
O=C(/C=C/c1ccccc1)NCCc1c[nH]c2ccccc12	11	6	-11	-22	-54	-16	x
COc1ccccc1-c1sc2cc3c(cc2c1-c1ccc(OCCN2CCOCC2)cc1)OCO3	5	47	9	11	8	-9	x
Cn1c(CNC(=O)CNC(=O)c2ccc(C(C)(C)C)cc2)cc(=O)n(C)c1=O	12	5	1	-4	10	-11	x
Cc1sc(NC(=O)C2CC(=O)N(Cc3ccco3)C2)nc1-c1ccccc1 (configuration not stated)	10	x	10	6	9	-11	x
CC(/C=C/c1ccccc1F)=N\NC(=O)c1ccccc1	-4	-65	6	-244	-133	0	x
O=C(O)c1cc(-c2cccnc2)nc2ccc(Br)cc12	16	-6	-2	12	21	12	x
SMILES	KKLEB cytotox	Mdm2-MdmX inh	ABHD5-PLIN5 inh	Peg3 promoter	HIF-2a inh	CF NFkB block	Mdm2 MdmX conf	others
CCOC(=O)CNC(=O)N1CCCC(Cc2ccccc2)(C(=O)OCC)C1 (configuration not stated)	-8	x	7	5	25	-4	x
O=C(Nc1ccc(-c2csc(Nc3cccc(C(F)(F)F)c3)n2)cc1)c1ccccc1	10	63*	-29	26	-16	0	37	Full FLuc ctr=78*
CC(C)CC(N)c1csc(NC(=O)NCCc2ccccc2)n1 (configuration not stated)	9	x	5	25	9	-18	x
COc1ccc(-c2nn(-c3ccccc3)cc2/C=C/C(=O)OCC(=O)Nc2ccccc2C#N)cc1	-70*	88*	-7	48	18	67*	9
COc1ccc(Nc2nc(Nc3ccc(OC)cc3)nc(SC3=NCCS3)n2)cc1	8	74*	-6	34	0	5	-8
Cc1ccc(-n2c(C)cc(C3N=C(N)Nc4nc5ccccc5n43)c2C)c(C)c1 (configuration not stated)	-30	72*	4	20	-6	8	28
Cc1cccn2c(=O)c3cc(C(=O)NCCN4CCOCC4)c(=N)n(Cc4ccc(F)cc4)c3nc12	-9	81*	0	46	23	-5	78*	Full FLuc ctr=35
Cc1cc2cc(CN(Cc3ccc4c(c3)OCO4)C(=O)c3ccco3)c(=O)[nH]c2cc1C	0	5	2	15	22	1	x
O=C1NC[C@@H](CCCCN2C[C@H](Cc3ccc(O)cc3)N(CCC3CCCCC3)C(=O)C2=O)N(Cc2ccccc2)C1=O	x	x	-3	x	-5	x	x
CCN1C(=O)[C@H]2[C@@H](c3ccc(-c4cccc(Cl)c4)c(OC)c3)N[C@@](Cc3ccccc3)(C(=O)OC)[C@H]2C1=O	-13	52*	0	24	13	37	29	Full FLuc ctr=54*
O=c1c2oc3ccccc3c2[nH]c(=S)n1-c1ccc(F)cc1	6	-18	3	-21	-25	-12	x
FC(F)(F)c1cccc(NC(=S)Nc2ccc(Cl)c(Cl)c2)c1	-10	47	-1	24	-35	15	x
O=C(CSc1ccc2nnc(-c3ccc(Cl)cc3)n2n1)N1CCCc2ccccc21	-10	84*	-2	44	21	29	35	Full FLuc ctr=90*
CCN(CC(=O)NC1CCS(=O)(=O)C1)S(=O)(=O)c1ccc(Br)cc1 (configuration not stated)	-9	24	-10	-3	3	20	x
O=C(CSc1nnnn1-c1ccccc1)Nc1nsc(-c2ccccc2)n1	-2	84*	4	-42	-51	45	81*	Full FLuc ctr=28
NS(=O)(=O)c1cccc(Nc2nc3ccccc3nc2NS(=O)(=O)c2ccc(Cl)cc2)c1	1	-18	8	18	-20	9	x

Assay outcomes as filed in PubChem.
